Where a chain is given by its changes, count along the chain named. In all, about 16,000 sequences were measured (“ka relative to ugcaugu”: median about 0.096, highest 2% from about 0.35 on). The sample as a whole holds a higher share of the highest values than the screen did.
T1: RBFOX1 RRM RbFoxmut (Fox-RRM*) (Homo sapiens, UniProt Q9NWB1 109-208, R118D;E147R;N151S;E152T)
T1 sequence: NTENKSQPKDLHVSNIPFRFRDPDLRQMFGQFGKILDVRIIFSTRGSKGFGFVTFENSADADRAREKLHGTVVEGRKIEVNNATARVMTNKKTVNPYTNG

B1: UCCUGUC (DNA:RNA)
RNA: GGGAGACCGGAAUUCAGAUUGUCCUCCUGUCUUAAAUCCCGUCGUAGCCACCA
DNA 1: CAATCTGAATTCCGGTCTCCC
DNA 2: TGGTGGCTACGACGGGATT
B2: UGUCUGG (DNA:RNA)
RNA: B1 RNA with C26G, C27U, U28C, G29U, U30G, C31G
DNA 1: CAATCTGAATTCCGGTCTCCC
DNA 2: TGGTGGCTACGACGGGATT
B3: UGUCUUG (DNA:RNA)
RNA: B1 RNA with C26G, C27U, U28C, G29U, C31G
DNA 1: CAATCTGAATTCCGGTCTCCC
DNA 2: TGGTGGCTACGACGGGATT
B4: UGGUCGC (DNA:RNA)
RNA: B1 RNA with C26G, C27G, G29C, U30G
DNA 1: CAATCTGAATTCCGGTCTCCC
DNA 2: TGGTGGCTACGACGGGATT
B5: UGCUGUC (DNA:RNA)
RNA: B1 RNA with C26G
DNA 1: CAATCTGAATTCCGGTCTCCC
DNA 2: TGGTGGCTACGACGGGATT
B6: UGUCGUC (DNA:RNA)
RNA: B1 RNA with C26G, C27U, U28C
DNA 1: CAATCTGAATTCCGGTCTCCC
DNA 2: TGGTGGCTACGACGGGATT
B7: UGUUGUC (DNA:RNA)
RNA: B1 RNA with C26G, C27U
DNA 1: CAATCTGAATTCCGGTCTCCC
DNA 2: TGGTGGCTACGACGGGATT
B8: UGUCUUC (DNA:RNA)
RNA: B1 RNA with C26G, C27U, U28C, G29U
DNA 1: CAATCTGAATTCCGGTCTCCC
DNA 2: TGGTGGCTACGACGGGATT
B9: UGGUCUG (DNA:RNA)
RNA: B1 RNA with C26G, C27G, G29C, C31G
DNA 1: CAATCTGAATTCCGGTCTCCC
DNA 2: TGGTGGCTACGACGGGATT
B10: CCGAUCU (DNA:RNA)
RNA: B1 RNA with U25C, C27G, U28A, G29U, U30C, C31U
DNA 1: CAATCTGAATTCCGGTCTCCC
DNA 2: TGGTGGCTACGACGGGATT
B11: CACUUGA (DNA:RNA)
RNA: B1 RNA with U25C, C26A, G29U, U30G, C31A
DNA 1: CAATCTGAATTCCGGTCTCCC
DNA 2: TGGTGGCTACGACGGGATT
B12: CACUUAG (DNA:RNA)
RNA: B1 RNA with U25C, C26A, G29U, U30A, C31G
DNA 1: CAATCTGAATTCCGGTCTCCC
DNA 2: TGGTGGCTACGACGGGATT
B13: GAAAGCU (DNA:RNA)
RNA: B1 RNA with U25G, C26A, C27A, U28A, U30C, C31U
DNA 1: CAATCTGAATTCCGGTCTCCC
DNA 2: TGGTGGCTACGACGGGATT
B14: CAGCAUU (DNA:RNA)
RNA: B1 RNA with U25C, C26A, C27G, U28C, G29A, C31U
DNA 1: CAATCTGAATTCCGGTCTCCC
DNA 2: TGGTGGCTACGACGGGATT
B15: UUAAACA (DNA:RNA)
RNA: B1 RNA with C26U, C27A, U28A, G29A, U30C, C31A
DNA 1: CAATCTGAATTCCGGTCTCCC
DNA 2: TGGTGGCTACGACGGGATT
B16: CCUGGCA (DNA:RNA)
RNA: B1 RNA with U25C, C27U, U28G, U30C, C31A
DNA 1: CAATCTGAATTCCGGTCTCCC
DNA 2: TGGTGGCTACGACGGGATT
B17: GUCCAUC (DNA:RNA)
RNA: B1 RNA with U25G, C26U, U28C, G29A
DNA 1: CAATCTGAATTCCGGTCTCCC
DNA 2: TGGTGGCTACGACGGGATT
B18: AUCCAUC (DNA:RNA)
RNA: B1 RNA with U25A, C26U, U28C, G29A
DNA 1: CAATCTGAATTCCGGTCTCCC
DNA 2: TGGTGGCTACGACGGGATT
B19: AUGCAUC (DNA:RNA)
RNA: B1 RNA with U25A, C26U, C27G, U28C, G29A
DNA 1: CAATCTGAATTCCGGTCTCCC
DNA 2: TGGTGGCTACGACGGGATT
B20: AUGCAUG (DNA:RNA)
RNA: B1 RNA with U25A, C26U, C27G, U28C, G29A, C31G
DNA 1: CAATCTGAATTCCGGTCTCCC
DNA 2: TGGTGGCTACGACGGGATT
B21: AUGCAGA (DNA:RNA)
RNA: GGGAGACCGGAAUUCAGAUUGUCCAUGCAGAUUAAAUCCCGUCGUAGCCACCA
DNA 1: CAATCTGAATTCCGGTCTCCC
DNA 2: TGGTGGCTACGACGGGATT
B22: AUGCAUA (DNA:RNA)
RNA: B21 RNA with G30U
DNA 1: CAATCTGAATTCCGGTCTCCC
DNA 2: TGGTGGCTACGACGGGATT
B23: AACCGUG (DNA:RNA)
RNA: B1 RNA with U25A, C26A, U28C, C31G
DNA 1: CAATCTGAATTCCGGTCTCCC
DNA 2: TGGTGGCTACGACGGGATT
B24: GGCUGGA (DNA:RNA)
RNA: B1 RNA with U25G, C26G, U30G, C31A
DNA 1: CAATCTGAATTCCGGTCTCCC
DNA 2: TGGTGGCTACGACGGGATT
B25: CUCCGAA (DNA:RNA)
RNA: B21 RNA with A25C, G27C, A29G, G30A
DNA 1: CAATCTGAATTCCGGTCTCCC
DNA 2: TGGTGGCTACGACGGGATT
B26: UGCUACC (DNA:RNA)
RNA: B1 RNA with C26G, G29A, U30C
DNA 1: CAATCTGAATTCCGGTCTCCC
DNA 2: TGGTGGCTACGACGGGATT
B27: AAAUGCG (DNA:RNA)
RNA: B1 RNA with U25A, C26A, C27A, U30C, C31G
DNA 1: CAATCTGAATTCCGGTCTCCC
DNA 2: TGGTGGCTACGACGGGATT
B28: UGACUUC (DNA:RNA)
RNA: B1 RNA with C26G, C27A, U28C, G29U
DNA 1: CAATCTGAATTCCGGTCTCCC
DNA 2: TGGTGGCTACGACGGGATT
B29: UCAUAAU (DNA:RNA)
RNA: B1 RNA with C27A, G29A, U30A, C31U
DNA 1: CAATCTGAATTCCGGTCTCCC
DNA 2: TGGTGGCTACGACGGGATT
B30: GUGCACG (DNA:RNA)
RNA: B21 RNA with A25G, G30C, A31G
DNA 1: CAATCTGAATTCCGGTCTCCC
DNA 2: TGGTGGCTACGACGGGATT
B31: UUGCCCG (DNA:RNA)
RNA: B21 RNA with A25U, A29C, G30C, A31G
DNA 1: CAATCTGAATTCCGGTCTCCC
DNA 2: TGGTGGCTACGACGGGATT
B32: UUGCACC (DNA:RNA)
RNA: B21 RNA with A25U, G30C, A31C
DNA 1: CAATCTGAATTCCGGTCTCCC
DNA 2: TGGTGGCTACGACGGGATT
B33: UUGCACG (DNA:RNA)
RNA: B21 RNA with A25U, G30C, A31G
DNA 1: CAATCTGAATTCCGGTCTCCC
DNA 2: TGGTGGCTACGACGGGATT
B34: GUGCACC (DNA:RNA)
RNA: B21 RNA with A25G, G30C, A31C
DNA 1: CAATCTGAATTCCGGTCTCCC
DNA 2: TGGTGGCTACGACGGGATT
B35: ACGUGCG (DNA:RNA)
RNA: B1 RNA with U25A, C27G, U30C, C31G
DNA 1: CAATCTGAATTCCGGTCTCCC
DNA 2: TGGTGGCTACGACGGGATT
B36: AUGCACC (DNA:RNA)
RNA: B21 RNA with G30C, A31C
DNA 1: CAATCTGAATTCCGGTCTCCC
DNA 2: TGGTGGCTACGACGGGATT
B37: AUCCACG (DNA:RNA)
RNA: B21 RNA with G27C, G30C, A31G
DNA 1: CAATCTGAATTCCGGTCTCCC
DNA 2: TGGTGGCTACGACGGGATT
B38: AUGCACG (DNA:RNA)
RNA: B21 RNA with G30C, A31G
DNA 1: CAATCTGAATTCCGGTCTCCC
DNA 2: TGGTGGCTACGACGGGATT

molecular target: T1, RBFOX1 RRM RbFoxmut (Fox-RRM*); test: EMSA; HiTS-Eq, 1 nM pool, 10 min; buffer printed only for the single-RNA assays: 10 mM Tris pH 7.5, 150 mM NaCl, 3.4 mM EDTA, 0.001% NP-40, 30 C; conditions: tags: His6 N-terminal (pET28a); label: 5' 32P
Procedure, shortened: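 Purified RbFox RRM, wild type or mutant, was incubated for 10 min in 50 µL with 1 nM of a 5′-radiolabelled RNA pool carrying 7 randomized nucleotides, whose flanks were annealed to DNA oligonucleotides, over a series of increasing protein concentrations. Unbound RNA was resolved on 8% native PAGE, cut out, reverse-transcribed, barcoded by PCR and sequenced on an Illumina HiSeq 2500. Relative association constants were derived from changes in read counts for each RNA species versus the control reaction and normalised to the cognate motif.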

Binder | binding signal
B1 | 0.164 KA relative to UGCAUGU
B2 | 0.196 KA relative to UGCAUGU
B3 | 0.674 KA relative to UGCAUGU
B4 | 0.114 KA relative to UGCAUGU
B5 | 0.331 KA relative to UGCAUGU
B6 | 0.119 KA relative to UGCAUGU
B7 | 0.468 KA relative to UGCAUGU
B8 | 0.201 KA relative to UGCAUGU
B9 | 0.374 KA relative to UGCAUGU
B10 | 0.0341 KA relative to UGCAUGU
B11 | 0.114 KA relative to UGCAUGU
B12 | 0.16 KA relative to UGCAUGU
B13 | 0.0545 KA relative to UGCAUGU
B14 | 0.107 KA relative to UGCAUGU
B15 | 0.0699 KA relative to UGCAUGU
B16 | 0.148 KA relative to UGCAUGU
B17 | 0.0764 KA relative to UGCAUGU
B18 | 0.1 KA relative to UGCAUGU
B19 | 0.446 KA relative to UGCAUGU

Binder | binding signal
B20 | 0.951 KA relative to UGCAUGU
B21 | 0.125 KA relative to UGCAUGU
B22 | 0.161 KA relative to UGCAUGU
B23 | 0.109 KA relative to UGCAUGU
B24 | 0.0732 KA relative to UGCAUGU
B25 | 0.104 KA relative to UGCAUGU
B26 | 0.147 KA relative to UGCAUGU
B27 | 0.104 KA relative to UGCAUGU
B28 | 0.0822 KA relative to UGCAUGU
B29 | 0.103 KA relative to UGCAUGU
B30 | 0.66 KA relative to UGCAUGU
B31 | 0.178 KA relative to UGCAUGU
B32 | 0.181 KA relative to UGCAUGU
B33 | 0.612 KA relative to UGCAUGU
B34 | 0.167 KA relative to UGCAUGU
B35 | 0.182 KA relative to UGCAUGU
B36 | 0.132 KA relative to UGCAUGU
B37 | 0.135 KA relative to UGCAUGU
B38 | 0.551 KA relative to UGCAUGU

— article PMC9911399, “Two distinct binding modes provide the RNA-binding protein RbFox with extraordinary sequence specificity”
